Results reported in ChEMBL document CHEMBL1961873, “Compounds: GSK PKIS; Assays: Nanosyn kinase panel” (2012).

Experiments:
[1] = biological target: Sphingosine kinase 1 (Homo sapiens) (UniProt Q9NYA1); conditions: at 1 µM;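 note: mean SPHK1 inhibition value reported from the GSK PKIS kinase panel screen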
[2] = biological target: T1, Sphingosine kinase 2 (Homo sapiens) (UniProt Q9NRA0); conditions: at 0.1 µM
T1 sequence (whole entry): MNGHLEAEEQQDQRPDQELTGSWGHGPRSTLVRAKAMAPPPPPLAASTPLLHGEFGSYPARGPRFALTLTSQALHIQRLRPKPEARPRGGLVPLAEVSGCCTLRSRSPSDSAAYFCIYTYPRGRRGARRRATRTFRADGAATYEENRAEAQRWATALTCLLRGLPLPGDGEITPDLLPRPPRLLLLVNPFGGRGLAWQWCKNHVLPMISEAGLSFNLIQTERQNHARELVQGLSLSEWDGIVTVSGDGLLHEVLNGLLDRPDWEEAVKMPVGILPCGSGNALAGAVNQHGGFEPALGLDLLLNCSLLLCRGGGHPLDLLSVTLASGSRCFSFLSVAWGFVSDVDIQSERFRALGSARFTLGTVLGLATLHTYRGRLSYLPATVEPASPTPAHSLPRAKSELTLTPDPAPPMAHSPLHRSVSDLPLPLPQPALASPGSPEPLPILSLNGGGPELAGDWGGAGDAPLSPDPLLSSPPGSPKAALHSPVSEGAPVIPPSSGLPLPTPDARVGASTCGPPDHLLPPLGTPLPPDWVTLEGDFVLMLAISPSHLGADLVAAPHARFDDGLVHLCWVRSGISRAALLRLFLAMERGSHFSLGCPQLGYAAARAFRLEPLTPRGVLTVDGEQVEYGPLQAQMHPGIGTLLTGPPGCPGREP

[3] = biological target: T1, Sphingosine kinase 2 (Homo sapiens); conditions: at 1 µM
[4] = biological target: Casein kinase II subunit alpha (Homo sapiens) (UniProt P68400); conditions: at 0.1 µM
Chain of Casein kinase II subunit alpha (Homo sapiens) (P68400 whole entry, looked up): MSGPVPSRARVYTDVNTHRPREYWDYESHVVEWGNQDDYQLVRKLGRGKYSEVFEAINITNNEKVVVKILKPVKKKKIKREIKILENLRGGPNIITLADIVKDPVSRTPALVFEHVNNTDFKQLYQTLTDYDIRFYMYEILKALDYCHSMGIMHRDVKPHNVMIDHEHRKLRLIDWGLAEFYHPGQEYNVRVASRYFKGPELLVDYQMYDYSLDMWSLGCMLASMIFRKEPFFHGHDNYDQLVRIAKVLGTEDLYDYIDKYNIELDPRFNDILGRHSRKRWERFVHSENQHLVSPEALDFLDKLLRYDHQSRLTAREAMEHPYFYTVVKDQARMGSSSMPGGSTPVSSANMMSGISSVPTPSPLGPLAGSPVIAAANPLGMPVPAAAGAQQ

[5] = biological target: Casein kinase II subunit alpha (Homo sapiens) (UniProt P68400); conditions: at 1 µM
[6] = biological target: T2, Inhibitor of nuclear factor kappa-B kinase subunit alpha (Homo sapiens) (UniProt O15111); conditions: at 0.1 µM
T2 sequence (whole entry): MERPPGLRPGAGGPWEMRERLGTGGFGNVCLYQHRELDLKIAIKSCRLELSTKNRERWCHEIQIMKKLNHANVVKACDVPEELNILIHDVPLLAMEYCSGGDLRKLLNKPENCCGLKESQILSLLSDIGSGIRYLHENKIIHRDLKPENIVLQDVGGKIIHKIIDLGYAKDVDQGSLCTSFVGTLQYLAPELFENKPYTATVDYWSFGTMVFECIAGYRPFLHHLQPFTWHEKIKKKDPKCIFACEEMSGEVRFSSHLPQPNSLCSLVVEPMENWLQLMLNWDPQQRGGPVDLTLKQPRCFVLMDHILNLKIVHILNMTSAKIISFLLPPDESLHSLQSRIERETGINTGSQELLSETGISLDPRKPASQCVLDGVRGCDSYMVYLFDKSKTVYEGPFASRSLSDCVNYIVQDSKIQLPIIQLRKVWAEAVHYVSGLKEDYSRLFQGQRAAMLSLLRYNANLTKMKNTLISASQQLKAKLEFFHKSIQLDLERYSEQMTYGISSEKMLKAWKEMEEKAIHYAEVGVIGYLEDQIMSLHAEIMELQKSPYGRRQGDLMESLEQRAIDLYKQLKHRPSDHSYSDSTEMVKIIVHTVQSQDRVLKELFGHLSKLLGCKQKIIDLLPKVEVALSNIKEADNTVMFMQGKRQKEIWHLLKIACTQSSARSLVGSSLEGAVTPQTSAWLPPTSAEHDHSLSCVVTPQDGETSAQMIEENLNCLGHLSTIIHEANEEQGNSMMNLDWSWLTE

[7] = biological target: T2, Inhibitor of nuclear factor kappa-B kinase subunit alpha (Homo sapiens); conditions: at 1 µM
[8] = biological target: T3, Inhibitor of nuclear factor kappa-B kinase subunit beta (Homo sapiens) (UniProt O14920); conditions: at 0.1 µM
T3 sequence (whole entry): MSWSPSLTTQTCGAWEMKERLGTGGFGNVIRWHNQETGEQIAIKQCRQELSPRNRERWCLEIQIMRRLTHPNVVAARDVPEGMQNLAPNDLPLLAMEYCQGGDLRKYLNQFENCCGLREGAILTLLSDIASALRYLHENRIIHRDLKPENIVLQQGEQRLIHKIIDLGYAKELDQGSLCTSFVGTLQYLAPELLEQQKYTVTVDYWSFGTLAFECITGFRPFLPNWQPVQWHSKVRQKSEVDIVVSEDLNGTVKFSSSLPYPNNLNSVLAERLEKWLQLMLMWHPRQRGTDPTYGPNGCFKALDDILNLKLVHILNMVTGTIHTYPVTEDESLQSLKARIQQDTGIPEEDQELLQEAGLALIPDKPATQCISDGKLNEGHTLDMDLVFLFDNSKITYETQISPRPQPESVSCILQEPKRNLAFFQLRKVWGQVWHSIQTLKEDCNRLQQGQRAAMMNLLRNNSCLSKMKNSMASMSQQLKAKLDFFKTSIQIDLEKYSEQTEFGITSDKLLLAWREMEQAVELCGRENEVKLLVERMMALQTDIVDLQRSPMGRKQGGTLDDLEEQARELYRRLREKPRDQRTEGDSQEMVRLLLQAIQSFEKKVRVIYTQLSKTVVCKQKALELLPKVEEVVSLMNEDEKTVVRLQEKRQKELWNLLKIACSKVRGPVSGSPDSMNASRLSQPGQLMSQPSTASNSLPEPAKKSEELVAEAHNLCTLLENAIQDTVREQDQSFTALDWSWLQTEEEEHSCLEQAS

[9] = biological target: T3, Inhibitor of nuclear factor kappa-B kinase subunit beta (Homo sapiens); conditions: at 1 µM
[10] = biological target: T4, Inhibitor of nuclear factor kappa-B kinase subunit epsilon (Homo sapiens) (UniProt Q14164); conditions: at 0.1 µM
T4 sequence (whole entry): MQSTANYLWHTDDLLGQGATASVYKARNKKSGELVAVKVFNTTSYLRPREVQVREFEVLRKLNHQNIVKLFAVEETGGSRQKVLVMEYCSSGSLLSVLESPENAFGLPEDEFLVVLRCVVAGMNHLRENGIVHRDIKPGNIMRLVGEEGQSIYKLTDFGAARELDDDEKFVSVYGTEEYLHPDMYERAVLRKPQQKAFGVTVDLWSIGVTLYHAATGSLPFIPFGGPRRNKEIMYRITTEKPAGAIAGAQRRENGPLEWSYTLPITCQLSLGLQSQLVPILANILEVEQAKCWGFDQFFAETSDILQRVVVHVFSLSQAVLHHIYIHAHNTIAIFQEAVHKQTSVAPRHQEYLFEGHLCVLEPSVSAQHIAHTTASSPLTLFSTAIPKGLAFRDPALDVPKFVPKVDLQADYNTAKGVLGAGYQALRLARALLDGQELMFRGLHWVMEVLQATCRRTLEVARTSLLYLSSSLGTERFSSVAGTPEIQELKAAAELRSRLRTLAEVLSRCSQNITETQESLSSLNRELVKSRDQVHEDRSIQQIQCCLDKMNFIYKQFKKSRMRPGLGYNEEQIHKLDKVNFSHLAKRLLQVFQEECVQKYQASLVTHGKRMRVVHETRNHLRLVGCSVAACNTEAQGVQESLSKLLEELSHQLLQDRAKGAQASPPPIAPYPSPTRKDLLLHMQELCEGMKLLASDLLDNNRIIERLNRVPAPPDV

[11] = biological target: T4, Inhibitor of nuclear factor kappa-B kinase subunit epsilon (Homo sapiens); conditions: at 1 µM
[12] = biological target: T5, Serine/threonine-protein kinase Nek1 (Homo sapiens) (UniProt Q96PY6); conditions: at 0.1 µM
T5 sequence (whole entry): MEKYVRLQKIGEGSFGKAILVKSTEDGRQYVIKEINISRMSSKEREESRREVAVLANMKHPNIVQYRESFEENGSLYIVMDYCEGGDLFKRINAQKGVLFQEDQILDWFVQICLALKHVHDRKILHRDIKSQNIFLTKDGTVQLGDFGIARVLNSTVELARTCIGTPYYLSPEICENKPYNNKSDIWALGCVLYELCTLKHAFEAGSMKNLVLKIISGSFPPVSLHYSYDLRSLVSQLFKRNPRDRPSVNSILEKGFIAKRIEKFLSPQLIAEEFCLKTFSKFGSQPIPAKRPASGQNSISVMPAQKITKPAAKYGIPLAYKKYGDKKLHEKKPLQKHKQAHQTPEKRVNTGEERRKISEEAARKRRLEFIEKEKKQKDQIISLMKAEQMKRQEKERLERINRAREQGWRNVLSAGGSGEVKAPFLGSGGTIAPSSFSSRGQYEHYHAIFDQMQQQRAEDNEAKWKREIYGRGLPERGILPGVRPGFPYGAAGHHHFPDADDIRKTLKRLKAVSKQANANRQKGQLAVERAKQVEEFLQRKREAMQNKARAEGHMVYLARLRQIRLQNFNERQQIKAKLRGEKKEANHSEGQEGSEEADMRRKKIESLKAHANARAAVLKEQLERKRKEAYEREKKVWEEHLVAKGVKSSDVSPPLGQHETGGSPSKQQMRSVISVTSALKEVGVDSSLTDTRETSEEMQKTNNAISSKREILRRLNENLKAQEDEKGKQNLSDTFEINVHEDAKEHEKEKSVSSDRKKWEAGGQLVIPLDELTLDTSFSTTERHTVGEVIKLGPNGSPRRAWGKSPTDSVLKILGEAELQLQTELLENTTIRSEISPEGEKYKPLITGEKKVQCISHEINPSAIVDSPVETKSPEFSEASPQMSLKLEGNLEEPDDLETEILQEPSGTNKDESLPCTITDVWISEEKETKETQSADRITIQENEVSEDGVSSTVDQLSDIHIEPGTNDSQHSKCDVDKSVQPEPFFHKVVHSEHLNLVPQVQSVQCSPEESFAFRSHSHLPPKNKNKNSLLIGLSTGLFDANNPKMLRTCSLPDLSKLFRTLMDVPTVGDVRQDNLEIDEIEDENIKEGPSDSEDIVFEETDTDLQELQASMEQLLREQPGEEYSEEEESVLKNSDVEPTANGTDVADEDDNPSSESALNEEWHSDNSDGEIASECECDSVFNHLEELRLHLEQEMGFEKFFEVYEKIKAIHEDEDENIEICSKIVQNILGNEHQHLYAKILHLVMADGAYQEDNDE

[13] = biological target: T5, Serine/threonine-protein kinase Nek1 (Homo sapiens); conditions: at 1 µM
[14] = biological target: T6, Serine/threonine-protein kinase Nek2 (Homo sapiens) (UniProt P51955); conditions: at 0.1 µM
T6 sequence (whole entry): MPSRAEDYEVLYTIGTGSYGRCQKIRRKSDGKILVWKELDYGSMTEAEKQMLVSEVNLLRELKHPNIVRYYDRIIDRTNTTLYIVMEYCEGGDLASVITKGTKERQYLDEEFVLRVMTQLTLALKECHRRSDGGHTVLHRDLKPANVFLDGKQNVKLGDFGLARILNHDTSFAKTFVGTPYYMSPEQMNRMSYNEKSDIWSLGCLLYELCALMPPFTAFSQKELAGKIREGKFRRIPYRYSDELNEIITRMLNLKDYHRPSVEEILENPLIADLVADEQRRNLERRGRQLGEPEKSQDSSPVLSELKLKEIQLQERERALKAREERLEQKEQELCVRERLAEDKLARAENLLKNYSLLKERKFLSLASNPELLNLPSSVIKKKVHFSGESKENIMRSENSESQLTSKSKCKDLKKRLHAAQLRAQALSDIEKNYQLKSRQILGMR

[15] = biological target: T6, Serine/threonine-protein kinase Nek2 (Homo sapiens); conditions: at 1 µM
[16] = biological target: Serine/threonine-protein kinase Nek6 (Homo sapiens) (UniProt Q9HC98); conditions: at 0.1 µM
Chain of Serine/threonine-protein kinase Nek6 (Homo sapiens) (Q9HC98 whole entry): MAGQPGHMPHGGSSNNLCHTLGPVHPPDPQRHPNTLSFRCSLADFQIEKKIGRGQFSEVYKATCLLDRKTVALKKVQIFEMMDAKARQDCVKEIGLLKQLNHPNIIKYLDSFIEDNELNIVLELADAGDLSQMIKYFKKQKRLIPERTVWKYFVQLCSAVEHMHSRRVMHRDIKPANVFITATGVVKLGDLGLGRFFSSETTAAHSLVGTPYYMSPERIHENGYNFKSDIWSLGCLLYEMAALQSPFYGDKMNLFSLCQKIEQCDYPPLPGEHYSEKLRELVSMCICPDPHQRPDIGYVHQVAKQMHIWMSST

[17] = biological target: Serine/threonine-protein kinase Nek6 (Homo sapiens) (UniProt Q9HC98); conditions: at 1 µM
[18] = biological target: Serine/threonine-protein kinase Nek7 (Homo sapiens) (UniProt Q8TDX7); conditions: at 0.1 µM
Chain of Serine/threonine-protein kinase Nek7 (Homo sapiens) (Q8TDX7 whole entry, looked up): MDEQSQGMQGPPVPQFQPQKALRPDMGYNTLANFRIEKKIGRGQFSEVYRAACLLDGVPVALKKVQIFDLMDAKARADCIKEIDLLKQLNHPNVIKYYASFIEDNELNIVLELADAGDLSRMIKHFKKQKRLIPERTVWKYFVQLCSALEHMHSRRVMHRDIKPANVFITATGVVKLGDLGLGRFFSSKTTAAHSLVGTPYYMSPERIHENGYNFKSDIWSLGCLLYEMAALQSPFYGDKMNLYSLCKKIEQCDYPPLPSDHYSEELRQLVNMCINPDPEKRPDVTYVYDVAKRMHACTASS

[19] = biological target: Serine/threonine-protein kinase Nek7 (Homo sapiens) (UniProt Q8TDX7); conditions: at 1 µM
[20] = biological target: T7, Serine/threonine-protein kinase Nek9 (Homo sapiens) (UniProt Q8TD19); conditions: at 0.1 µM;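 note: reported value is the mean percent inhibition of NEK9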
T7 sequence (whole entry): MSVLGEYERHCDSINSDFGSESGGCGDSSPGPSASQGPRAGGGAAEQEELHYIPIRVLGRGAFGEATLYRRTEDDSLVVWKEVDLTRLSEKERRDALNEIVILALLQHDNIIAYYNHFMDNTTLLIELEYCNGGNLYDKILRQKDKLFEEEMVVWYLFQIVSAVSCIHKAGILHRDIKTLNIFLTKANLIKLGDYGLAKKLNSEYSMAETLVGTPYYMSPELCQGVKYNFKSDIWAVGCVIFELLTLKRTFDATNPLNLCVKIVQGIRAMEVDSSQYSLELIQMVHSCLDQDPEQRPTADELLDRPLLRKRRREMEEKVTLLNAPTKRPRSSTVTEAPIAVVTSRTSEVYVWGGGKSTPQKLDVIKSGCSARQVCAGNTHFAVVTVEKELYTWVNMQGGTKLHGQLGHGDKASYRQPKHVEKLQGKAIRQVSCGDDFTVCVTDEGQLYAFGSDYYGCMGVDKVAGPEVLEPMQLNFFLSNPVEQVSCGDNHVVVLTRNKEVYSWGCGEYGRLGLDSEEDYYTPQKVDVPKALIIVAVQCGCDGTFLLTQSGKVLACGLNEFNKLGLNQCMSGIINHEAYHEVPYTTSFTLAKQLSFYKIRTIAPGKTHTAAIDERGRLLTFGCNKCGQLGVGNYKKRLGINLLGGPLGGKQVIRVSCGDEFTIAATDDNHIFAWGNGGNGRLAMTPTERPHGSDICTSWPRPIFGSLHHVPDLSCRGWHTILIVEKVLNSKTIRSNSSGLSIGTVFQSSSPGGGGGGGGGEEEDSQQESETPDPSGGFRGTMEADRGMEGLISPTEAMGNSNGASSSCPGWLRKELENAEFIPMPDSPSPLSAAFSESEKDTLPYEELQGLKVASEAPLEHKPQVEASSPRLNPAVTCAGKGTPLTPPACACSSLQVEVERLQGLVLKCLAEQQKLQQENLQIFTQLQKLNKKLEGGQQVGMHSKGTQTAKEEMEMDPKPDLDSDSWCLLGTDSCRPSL

Chain of Sphingosine kinase 1 (Homo sapiens) (Q9NYA1 whole entry): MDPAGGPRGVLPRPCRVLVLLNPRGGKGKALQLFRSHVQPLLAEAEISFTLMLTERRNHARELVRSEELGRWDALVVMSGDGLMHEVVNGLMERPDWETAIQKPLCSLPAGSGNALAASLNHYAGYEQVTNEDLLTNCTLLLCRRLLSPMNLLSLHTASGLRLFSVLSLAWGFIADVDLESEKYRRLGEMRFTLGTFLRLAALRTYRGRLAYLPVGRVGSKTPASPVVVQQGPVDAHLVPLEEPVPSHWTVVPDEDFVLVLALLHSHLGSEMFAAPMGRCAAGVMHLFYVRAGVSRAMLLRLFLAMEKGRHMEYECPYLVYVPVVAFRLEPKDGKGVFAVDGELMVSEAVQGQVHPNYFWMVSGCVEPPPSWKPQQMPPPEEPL

`O=C1Nc2ccc(I)cc2C1=Cc1cc(Br)c(O)c(Br)c1` was tested, and the inhibition [1] was 0.73%, the inhibition [2] was -0.66% and the inhibition [3] was 3.26%. It also gave an inhibition [4] of 4.28%, an inhibition [5] of 17.9% and an inhibition [6] of 1.76%. The inhibition [7] was 3.02%, the inhibition [8] was 1.64% and the inhibition [9] was 3.61%. For the same molecule, the inhibition [10] was 10.2%, the inhibition [11] was 3.78% and the inhibition [12] was 2.45%. For the same molecule, the inhibition [13] was 3.61%, the inhibition [14] was 4.91% and the inhibition [15] was 3.15%. For the same molecule, the inhibition [16] was 1.35%, the inhibition [17] was 3.89% and the inhibition [18] was 4.66%. The inhibition [19] was 10.6% and the inhibition [20] was 9.81%.
